# Out of some 290,000 compounds screened, about 11,000 (3.8%) were called active. The sample holds actives, similar compounds and a random draw of the others, so the mix is not that of the screen.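 How the source made its calls: active means mean replicate inhibition above about 79%, with every replicate also reaching it (limit read from the data); inconclusive means only one of the two criteria met; inactive means mean below limit and not every replicate reaching it.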
# Biological target: FAD-linked sulfhydryl oxidase ALR (Homo sapiens) (UniProt P55789)
# Sequence (P55789 whole entry, looked up): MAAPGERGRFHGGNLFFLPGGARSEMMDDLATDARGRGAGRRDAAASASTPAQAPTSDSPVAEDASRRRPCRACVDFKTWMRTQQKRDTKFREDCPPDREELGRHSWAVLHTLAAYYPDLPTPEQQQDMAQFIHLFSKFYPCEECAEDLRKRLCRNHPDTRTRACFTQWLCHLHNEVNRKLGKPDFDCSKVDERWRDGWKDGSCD
# Experiment: inhibitors of human ALR sulfhydryl oxidase, primary screen, biochemical, H2O2 detection, HRP-luminol luminescence, single point (AID 485317)
# Conditions: purified ALR, DTT oxidation, hits give high values, concentration not given here
row,SMILES,inhibition
1,O=C(COC(=O)c1ccc2c(c1)OCCO2)NCc1ccccc1Cl,1.29% (inactive)
2,Cc1oc2c(C)c3oc(=O)c(CC(=O)N[C@@H](CC(C)C)C(=O)N[C@@H](Cc4ccccc4)C(=O)O)c(C)c3cc2c1C,40.1% (inactive)
3,COc1ccc(C)cc1NC(=O)Nc1ccccc1SC,-2.74% (inactive)
4,CCOC(=O)[C@H]1[C@H]2COc3cc(OC)ccc3[C@@H]2N2C(=O)CN(Cc3ccc(Cl)cc3)C(=O)[C@@]12C,-2.14% (inactive)
5,CCN(CC)c1ccc2oc(=O)c(C)nc2c1,96.5% (active)
6,Cc1[nH]c2ccccc2c1/C=N/NC(=O)CNC(=O)c1ccc2c(c1)OCO2,-4.62% (inactive)
7,Cc1cc(C)n(-c2ccc(C(=O)O)cc2[N+](=O)[O-])n1,-3.49% (inactive)
8,COc1cccc(-c2nn(-c3ccccc3)cc2/C=C(\C#N)C(=O)NCCCn2ccnc2)c1,-6.12% (inactive)
9,Cn1c(CC(=O)Nc2ccccc2)nnc1SCC(=O)c1ccccc1,-3.26% (inactive)
10,COc1ccccc1N1N=C(c2cccs2)CC1c1ccccc1 (stereo not given),97.2% (active)
11,CCc1nnc(NS(=O)(=O)c2ccc(N=Cc3c(C)[nH]n(-c4ccc(C)cc4)c3=O)cc2)s1,63.1% (inactive)
12,CC1Cc2ccccc2N1S(=O)(=O)c1cccc(C(=O)OCC(=O)N2CCOCC2)c1 (stereo not given),2.06% (inactive)
13,COc1cccc(-c2ccc3c(c2)S(=O)(=O)c2cccc(C(=O)O)c2C3=O)c1OC,-0.409% (inactive)
14,Cc1cc(/C=C2\SC(=O)N(C)C2=O)c(C)n1-c1cccc(C(=O)O)c1,81.6% (active)
15,COc1ccc(NC(=O)CSc2nnc(-c3cccs3)n2Cc2ccco2)cc1OC,-13.2% (inactive)
16,CC(CCc1ccccc1)NC(=O)c1ccc(Br)o1 (stereo not given),-19.9% (inactive)
17,CC(C)=C1SC(N2CCN(c3cccc(C)c3)CC2)=NC1=O,4.81% (inactive)
18,O=C(CSC1=Nc2ccccc2C2=NC(CC(=O)NCc3ccco3)C(=O)N12)NCc1ccco1 (stereo not given),6.97% (inactive)
19,O=C(CN1CCN(c2ccccn2)CC1)Nc1ccc(Br)cc1,-8.03% (inactive)
20,CCOC(=O)CCCCCC(=O)Nc1ccc2c(c1)CC(=O)N([C@@H](C)CO)C[C@H](C)[C@@H](CN(C)Cc1ccccc1)O2,-2.17% (inactive)

row,SMILES,inhibition
1,CCOC(=O)Cc1csc(NC(=O)CSc2ccc(Br)cc2)n1,-32.4% (inactive)
2,Clc1ccc2nc(CSc3ccccc3)cn2c1,98.9% (active)
3,CCOC(=O)COc1cc(O)c2c(=O)cc(-c3ccccc3)oc2c1,-2.55% (inactive)
4,COc1ccc(Cl)cc1NS(=O)(=O)c1cccc(C(=O)NC2CCC(O)CC2)c1 (stereo not given),-6.32% (inactive)
5,COc1ccc2c(c1)cc1n2CCN=C1NN,97.6% (active)
6,COc1ccc(S(=O)(=O)N(C)C[C@@H]2Oc3ccc(NS(=O)(=O)c4cn(C)cn4)cc3C(=O)N([C@@H](C)CO)C[C@@H]2C)cc1,0.531% (inactive)
7,C#CCN(N(C)c1ncc(C(F)(F)F)cc1Cl)S(=O)(=O)c1ccc2ccccc2c1,89.2% (active)
8,CC(=O)NCc1ccc(-c2csc(NC(=O)CCCc3nc4ccccc4c(=O)[nH]3)n2)cc1,-5.1% (inactive)
9,CC(C)NC(=O)c1ccc(Sc2ccccc2)c([N+](=O)[O-])c1,5.17% (inactive)
10,O=C1NC[C@@H](c2ccccc2)OC(=O)[C@H](Cc2ccc(F)cc2)CC/C=C/C[C@H]1CC(=O)N(CCO)Cc1ccccc1,-7.53% (inactive)
11,Cc1ccc(NC(=O)CN(C)C(=O)c2ccc(Cl)c(S(=O)(=O)NCc3ccco3)c2)cc1,-3.45% (inactive)
12,O=C(COC(=O)c1ccc2ncsc2c1)Nc1ccc(Cl)cc1,16% (inactive)
13,CN(CC(=O)Nc1ccc(Cl)cc1)CC(=O)Nc1cccc2ccccc12,2.05% (inactive)
14,CC1CCc2[nH]c3ccc(C(=O)N(C)CC(=O)Nc4cccc(F)c4)cc3c2C1 (stereo not given),2.5% (inactive)
15,Cc1ccc(C(=O)CNc2ccc(F)cc2)cc1,-18.2% (inactive)
16,CC(=O)c1c(OCC(=O)N(C)C2CCCCC2)ccc2c(C)cc(=O)oc12,-4.49% (inactive)
17,CC(C)Oc1ccc(S(=O)(=O)N2CCOCC2)cc1NC(=O)C1CCCC1,0.587% (inactive)
18,CCOc1ccc(NS(=O)(=O)c2ccc(C(=O)NCC(c3ccccc3OC)N3CCCC3)cc2)cc1 (stereo not given),0.447% (inactive)
19,Cc1ccc(C)c(OCCC(=O)Nc2cccc(S(=O)(=O)N3CCCC3)c2)c1,-0.0535% (inactive)
20,CN(C)/C=C1/C(=O)Nc2ccccc21,98.8% (active)

row,SMILES,inhibition
1,Cc1cc(NC(=O)CSCC(=O)NC(C)c2ccccc2)no1 (stereo not given),-11.9% (inactive)
2,Cc1onc(-c2ccccc2Cl)c1C(=O)N(Cc1ccc(N(C)C)cc1)C(C)C,9.74% (inactive)
3,CC1CCN(C(=O)COC(=O)c2cc(=O)[nH]c3ccccc23)CC1,2.67% (inactive)
4,CS(=O)(=O)c1ccc(Cl)c(NC(=O)COC(=O)c2ncc(Cl)c(Cl)c2Cl)c1,0.688% (inactive)
5,Cc1ccc(CCC(=O)Nc2ncc(Cc3cc(Cl)ccc3Cl)s2)o1,53.6% (inactive)
6,CC1O[C@H](OC2C(COC3OC(CO)C(O)[C@H](O)C3O)OC(OC3CC[C@]4(C)C(CC[C@@]5(C)[C@@H]4C=C[C@]46OC[C@@]7(CCC(C)(C)C[C@H]74)C(O)C[C@@]56C)C3(C)C)C(O)C2O)C(O)C(O)C1O (stereo not given in full),-3.57% (inactive)
7,CN(C)CCN(C(=O)CN1C(=O)c2ccccc2C1=O)c1nc2cc3c(cc2s1)OCCO3,-1.15% (inactive)
8,Cc1ccc(C(=O)Nc2ccccc2-c2ccccc2)cc1S(=O)(=O)Nc1ccccc1,-2.08% (inactive)
9,O=C(NCc1ccccc1)c1ccc(CNc2c(N3CCCC3)c(=O)c2=O)cc1,-1.76% (inactive)
10,O=C1/C(=C\c2cccnc2)CN(Cc2ccccc2)C/C1=C\c1cccnc1,96.1% (active)
11,Cc1ccc(CN2CCN(c3ccccc3Cl)CC2)o1,2% (inactive)
12,CC(C)(C)C(=O)CN1C2=NCCN2c2ccccc21,93.6% (active)
13,S=c1[nH]nc(Nc2ccccc2)s1,98.6% (active)
14,C=CCC[C@@H](Cc1ccc(F)cc1)C(=O)OC[C@@H](C)NC(=O)[C@H](CC=C)CC(=O)N(CCO)Cc1ccccc1,-10.3% (inactive)
15,Cc1nc(SCC(=O)NC2CCCCC2C)c(C#N)c(C)c1C (stereo not given),-0.312% (inactive)
16,COc1ccccc1C1=CC(=O)C[C@H](c2ccc(F)cc2)C1,-1.43% (inactive)
17,O=C(CN1CCOc2ccccc21)N1CCC(Cc2ccccc2)CC1,98.1% (active)
18,CCOc1ccc(-c2n[nH]c(=S)n2/N=C/c2cc3c(cc2[N+](=O)[O-])OCO3)cc1,84.2% (active)
19,Cc1ccccc1Nc1nc(-c2cccnc2)cs1,11.2% (inactive)
20,CCN(CC)c1ccc(C2C3CCCCC3(O)CCN2CC(=O)Nc2ccccc2)cc1 (stereo not given),97.5% (active)

# From PubChem BioAssay AID485317 (Broad Institute, 2010)
